# Measurements published in PMC7862700, “An all-to-all approach to the identification of sequence-specific readers for epigenetic DNA modifications on cytosine”.
# Columns and labels:
# Assay in all cases: DAPPL (digital affinity profiling via proximity ligation, sequencing); 10 mM Tris-HCl pH 7.5, 50 mM NaCl, 1 mM DTT, 4% glycerol, room temperature, 30 min; GST-TFs on glutathione beads, 16-mer random dsDNA library, 0.1% formaldehyde crosslink after washing; high values mean tight binding
# Conditions in all cases: protein: recombinant; tags: N-terminal GST; dsDNA, one strand shown
# FLI1 = molecular target: T1, FLI1 (Homo sapiens, UniProt Q01543 1-452)
# T1 sequence: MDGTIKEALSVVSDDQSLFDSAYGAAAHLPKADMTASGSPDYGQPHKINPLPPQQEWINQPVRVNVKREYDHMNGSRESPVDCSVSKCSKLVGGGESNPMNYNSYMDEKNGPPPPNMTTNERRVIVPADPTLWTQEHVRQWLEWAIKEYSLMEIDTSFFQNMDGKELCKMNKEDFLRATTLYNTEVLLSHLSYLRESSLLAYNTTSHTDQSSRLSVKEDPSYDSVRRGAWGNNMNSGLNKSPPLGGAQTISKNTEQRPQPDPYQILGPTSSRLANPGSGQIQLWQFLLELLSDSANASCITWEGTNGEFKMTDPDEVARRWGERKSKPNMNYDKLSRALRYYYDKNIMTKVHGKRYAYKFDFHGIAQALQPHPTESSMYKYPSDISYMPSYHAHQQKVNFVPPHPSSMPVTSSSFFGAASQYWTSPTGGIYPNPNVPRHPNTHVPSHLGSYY
# Procedure, shortened: (§1)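 Human transcription factors carrying a GST fusion were produced in yeast, bound to glutathione beads, tagged with DNA barcodes and pooled together with a tag-only sample. Each pool was held with 200 nmole of a random double-stranded 16-mer DNA library in Tris/NaCl/DTT/glycerol buffer for 30 min at room temperature, then washed, crosslinked in 0.1% formaldehyde, proximity-ligated with BsaI/T4 ligase (1 h, 37 °C), PCR-amplified and sequenced on an Illumina NextSeq500. Binding signal is the read frequency of each hexamer for a given factor divided by its frequency in the tag-only sample.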
# EHF = molecular target: T2, EHF (Homo sapiens, UniProt Q9NZC4 1-300)
# T2 sequence: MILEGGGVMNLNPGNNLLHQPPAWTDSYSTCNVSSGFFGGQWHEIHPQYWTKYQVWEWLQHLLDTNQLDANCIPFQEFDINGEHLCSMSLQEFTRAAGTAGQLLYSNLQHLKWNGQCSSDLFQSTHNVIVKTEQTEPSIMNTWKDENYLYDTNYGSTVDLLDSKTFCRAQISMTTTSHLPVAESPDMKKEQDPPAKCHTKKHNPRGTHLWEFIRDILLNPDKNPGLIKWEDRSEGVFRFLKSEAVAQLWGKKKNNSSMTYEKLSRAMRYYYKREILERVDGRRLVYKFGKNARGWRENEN
# Procedure, shortened: as §1
# SPIB = SPIB (Homo sapiens, UniProt Q01892 1-262)
# SPIB, sequence (Q01892 whole entry): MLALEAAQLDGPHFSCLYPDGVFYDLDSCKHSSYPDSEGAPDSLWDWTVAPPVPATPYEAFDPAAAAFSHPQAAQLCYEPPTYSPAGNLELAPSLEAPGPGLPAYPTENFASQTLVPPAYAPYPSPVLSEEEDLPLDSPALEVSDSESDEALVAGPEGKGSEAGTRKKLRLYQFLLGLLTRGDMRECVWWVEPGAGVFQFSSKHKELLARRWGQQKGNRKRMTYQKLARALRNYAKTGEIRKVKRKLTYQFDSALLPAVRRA
# Procedure, shortened: as §1
# ELK3 = molecular target: T3, ELK3 (Homo sapiens, UniProt P41970 1-407)
# T3 sequence: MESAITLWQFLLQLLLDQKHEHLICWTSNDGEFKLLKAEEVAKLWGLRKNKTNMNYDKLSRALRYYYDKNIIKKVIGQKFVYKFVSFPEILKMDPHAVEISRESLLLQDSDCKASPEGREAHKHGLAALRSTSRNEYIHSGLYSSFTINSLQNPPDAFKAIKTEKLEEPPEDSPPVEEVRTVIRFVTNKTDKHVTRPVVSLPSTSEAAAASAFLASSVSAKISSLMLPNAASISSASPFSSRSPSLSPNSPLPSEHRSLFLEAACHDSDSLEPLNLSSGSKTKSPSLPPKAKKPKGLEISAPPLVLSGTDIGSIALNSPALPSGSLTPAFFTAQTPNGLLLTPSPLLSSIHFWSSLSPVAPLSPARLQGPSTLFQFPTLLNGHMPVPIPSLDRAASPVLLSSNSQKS
# Procedure, shortened: as §1
# ELF4 = ELF4 (Homo sapiens, UniProt Q99607 1-663)
# ELF4, sequence (Q99607 whole entry): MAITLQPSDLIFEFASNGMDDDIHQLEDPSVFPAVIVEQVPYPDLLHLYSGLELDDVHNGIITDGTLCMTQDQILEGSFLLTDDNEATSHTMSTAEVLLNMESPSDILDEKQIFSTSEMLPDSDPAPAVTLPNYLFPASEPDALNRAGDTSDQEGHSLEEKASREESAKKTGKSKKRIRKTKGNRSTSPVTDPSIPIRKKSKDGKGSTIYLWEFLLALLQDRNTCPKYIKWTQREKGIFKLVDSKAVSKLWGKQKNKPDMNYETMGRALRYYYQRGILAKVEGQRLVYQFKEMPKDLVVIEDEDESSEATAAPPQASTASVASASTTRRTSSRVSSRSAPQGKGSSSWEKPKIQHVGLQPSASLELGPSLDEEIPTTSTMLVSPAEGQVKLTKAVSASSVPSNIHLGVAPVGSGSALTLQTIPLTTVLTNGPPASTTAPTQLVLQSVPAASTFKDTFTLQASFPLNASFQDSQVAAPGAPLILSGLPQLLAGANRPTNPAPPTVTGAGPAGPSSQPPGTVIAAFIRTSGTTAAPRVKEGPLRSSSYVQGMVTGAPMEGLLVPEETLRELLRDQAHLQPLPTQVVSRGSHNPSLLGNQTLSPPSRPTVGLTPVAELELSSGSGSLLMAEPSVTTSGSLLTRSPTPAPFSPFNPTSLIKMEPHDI
# Procedure, shortened: as §1
# ELF3 = molecular target: T4, ELF3 (Homo sapiens, UniProt P78545 1-371)
# T4 sequence: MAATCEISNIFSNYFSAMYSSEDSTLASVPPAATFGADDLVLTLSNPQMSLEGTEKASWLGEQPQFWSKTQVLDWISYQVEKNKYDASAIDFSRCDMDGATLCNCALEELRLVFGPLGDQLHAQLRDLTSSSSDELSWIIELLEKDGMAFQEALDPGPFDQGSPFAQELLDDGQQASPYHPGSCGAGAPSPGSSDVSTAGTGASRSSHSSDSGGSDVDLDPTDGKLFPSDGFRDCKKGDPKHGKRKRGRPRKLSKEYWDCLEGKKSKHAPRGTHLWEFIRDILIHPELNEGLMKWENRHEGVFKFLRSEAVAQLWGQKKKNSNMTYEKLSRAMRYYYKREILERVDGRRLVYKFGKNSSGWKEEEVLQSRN
# Procedure, shortened: as §1
# ERF = molecular target: T5, ERF (Homo sapiens, UniProt P50548 1-548)
# T5 sequence: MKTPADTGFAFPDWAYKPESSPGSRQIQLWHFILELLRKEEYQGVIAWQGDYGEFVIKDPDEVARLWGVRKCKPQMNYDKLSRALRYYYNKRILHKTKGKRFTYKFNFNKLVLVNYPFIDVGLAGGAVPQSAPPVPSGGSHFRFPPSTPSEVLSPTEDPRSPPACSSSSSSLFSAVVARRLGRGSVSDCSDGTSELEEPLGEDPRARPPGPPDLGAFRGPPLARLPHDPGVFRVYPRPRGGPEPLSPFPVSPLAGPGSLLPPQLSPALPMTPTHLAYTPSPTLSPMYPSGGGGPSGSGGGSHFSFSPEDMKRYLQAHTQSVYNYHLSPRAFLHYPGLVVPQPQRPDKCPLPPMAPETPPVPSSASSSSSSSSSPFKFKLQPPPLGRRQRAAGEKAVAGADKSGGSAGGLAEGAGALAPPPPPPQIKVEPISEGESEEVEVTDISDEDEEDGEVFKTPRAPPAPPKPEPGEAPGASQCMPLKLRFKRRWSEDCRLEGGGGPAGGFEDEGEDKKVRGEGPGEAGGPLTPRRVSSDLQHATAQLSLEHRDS
# Procedure, shortened: as §1
# ETV7 = molecular target: T6, ETV7 (Homo sapiens, UniProt Q9Y603 1-341)
# T6 sequence: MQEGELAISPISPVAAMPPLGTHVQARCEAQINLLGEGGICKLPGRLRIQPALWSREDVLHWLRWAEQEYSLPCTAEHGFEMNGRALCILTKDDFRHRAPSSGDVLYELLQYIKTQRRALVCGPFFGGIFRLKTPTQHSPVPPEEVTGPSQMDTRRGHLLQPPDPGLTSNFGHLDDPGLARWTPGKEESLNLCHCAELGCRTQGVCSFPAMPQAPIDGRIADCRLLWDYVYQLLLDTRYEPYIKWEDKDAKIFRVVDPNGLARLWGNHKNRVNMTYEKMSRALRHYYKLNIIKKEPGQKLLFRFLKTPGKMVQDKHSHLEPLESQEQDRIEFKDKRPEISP
# Procedure, shortened: as §1
# ELF5 = molecular target: T7, ELF5 (Homo sapiens, UniProt Q9UKW6-2 1-255)
# T7 sequence: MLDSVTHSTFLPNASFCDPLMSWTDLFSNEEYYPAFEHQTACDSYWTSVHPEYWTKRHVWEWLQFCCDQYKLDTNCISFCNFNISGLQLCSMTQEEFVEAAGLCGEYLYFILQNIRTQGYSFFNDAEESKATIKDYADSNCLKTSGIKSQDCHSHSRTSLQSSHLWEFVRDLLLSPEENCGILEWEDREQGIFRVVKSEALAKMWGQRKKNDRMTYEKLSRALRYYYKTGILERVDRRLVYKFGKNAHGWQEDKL
# Procedure, shortened: as §1
# ETV3 = molecular target: T8, ETV3 (Homo sapiens, UniProt P41162-2 1-143)
# T8 sequence: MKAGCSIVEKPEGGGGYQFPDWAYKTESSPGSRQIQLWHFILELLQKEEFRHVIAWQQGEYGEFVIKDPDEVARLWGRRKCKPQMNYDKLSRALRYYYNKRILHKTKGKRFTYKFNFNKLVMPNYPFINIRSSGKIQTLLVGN
# Procedure, shortened: as §1
sequence,measurement,setting,value
AGTTTT,binding signal,FLI1,"1.05 fold enrichment (6-mer frequency, TF over GST control)"
same,binding signal,EHF,"1.02 fold enrichment (6-mer frequency, TF over GST control)"
same,binding signal,SPIB,"1.08 fold enrichment (6-mer frequency, TF over GST control)"
same,binding signal,ELK3,"1.14 fold enrichment (6-mer frequency, TF over GST control)"
same,binding signal,ELF4,"1.04 fold enrichment (6-mer frequency, TF over GST control)"
same,binding signal,ELF3,"1.01 fold enrichment (6-mer frequency, TF over GST control)"
same,binding signal,ERF,"1.09 fold enrichment (6-mer frequency, TF over GST control)"
same,binding signal,ETV7,"1.02 fold enrichment (6-mer frequency, TF over GST control)"
same,binding signal,ELF5,"1.01 fold enrichment (6-mer frequency, TF over GST control)"
same,binding signal,ETV3,"1.07 fold enrichment (6-mer frequency, TF over GST control)"
